High-throughput results as filed in PubChem.
The list is not random: actives were taken first. Their share in the collection is about 7.9%.
FMDV antiviral = antivirals against foot and mouth disease virus; 410,000 compounds, 1.2% hits; Potency, µM (doses to about 57.9 µM), for the others: at the highest dose activity change, negative = inhibition, actives largely listed as inhibitors; FMDV antiviral cell-based qHTS; calls by dose curve; tested in HEK293T cells; note: read-out not given here; potency is the fitted concentration of half-maximal effect; nearly all actives have a fitted effect of over 45% in size
HCMV inh = blocks human cytomegalovirus replication | HFF cells, HCMV-luciferase reporter, 72 h; active compounds read low | activity change, negative = inhibition, % at 57.5 µM | 410,000 compounds, 4.5% hits | AID 1259415; in the data active = activity change below about -60%; inconclusive = no clear call, values can overlap the other calls; inactive = above about -39%
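Inhibition of viral replication was scored as loss of reporter luminescence in HFFs infected with HCMV-luciferase (MOI 1 PFU/cell) for 72 h; compounds tested at 2 doses, normalized to buffer and Salinomycin controls.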
HCV inhibitor = inhibitors of hepatitis C virus infection; Huh7.5.1 HCVcc-Cre infection, luciferase reporter, 44 h; Potency, µM (series often up to 41.8 µM), inactives show at the highest dose activity change, negative = inhibition, hits mostly inhibitors; 340,000 compounds, 3.4% hits; AID 651820; active = well fitted inhibition curve with a large enough effect; inconclusive = small, poorly fitted or top-dose-only effect, or another doubt; inactive = no such curve, though single readings can be large or run the other way; note: potency is the fitted concentration of half-maximal effect
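After 44 h co-culture of compound, cells and HCVcc-Cre (~0.5 moi), substrate is added for 15 min at room temperature and luciferase measured over 15 sec. Cells were seeded at 1,000/well and pre-cultured 4 h.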
Marburg entry inh = blocks Marburg virus binding to or entry into cells | Potency, µM (doses to about 37.8 µM), without a hit: top-dose activity change, negative = inhibition, most hits filed as inhibitors | Marburg virus pseudotyped entry inhibition, cell reporter | 300,000 compounds, 1.8% hits; calls by dose curve; tested in HEK293 cells; note: potency is the fitted concentration of half-maximal effect
Lassa entry inh = Lassa virus entry inhibition | Lassa virus pseudotype entry inhibition, cell reporter | Potency, µM (series often up to 37.9 µM), for inactives: at the top dose activity change, negative = inhibition, most hits filed as inhibitors | 300,000 compounds, 1.2% hits | AID 540256; calls by dose curve; tested in HEK293 cells; note: potency is the fitted concentration of half-maximal effect; nearly all actives have a fitted effect of over 50% in size
Active calls of the source: *; ? = inconclusive; . = no result given; ! = not active in a repeat; [ ] = another dose, or the depositor's remark. % is set by controls: 0 for no effect and ±100 for the full control effect.

SMILES	FMDV antiviral	HCMV inh	HCV inhibitor	Marburg entry inh	Lassa entry inh
O=c1c2ccccc2nc(COc2ccccc2)n1/N=C/c1c[nH]c2ccccc12	-8.0%	-18.4	-0.2%	28.3%	?
Cc1cc(=O)[nH]c(N2CCOCC2)n1	-5.6%	-20.4	5.2%	2.2%[46.1 µM]	15.7%
Cc1ccc(N2CCN(C(=O)Cn3ncc4c([nH]c5ccc(C)cc54)c3=O)CC2)c(C)c1	-19.4%	5.9	.	.	27.2%[46.1 µM]
CC(=O)OC[C@H]1O[C@H](c2ccc(C(C)=O)cc2)C=C[C@H]1OC(C)=O	.	.	.	1.7%[14.2 µM]	.
COC(=O)c1cc2sccc2n1Cc1ccc(F)cc1Cl	-21.2%	-20.4	.	-4.8%[46.1 µM]	.
Oc1ccc(Br)cc1-c1nc2cnccn2c1NC1CCCC1	?	?	11.2µM*	?	-8.8%
COc1cc(CNC(=O)CCCC/C=C/C(C)C)ccc1O	44.7µM*!	-8.1	0.9%	.	.
CCOc1ccc2nc(N/C(N)=N/C(=S)Nc3ccc(OC)cc3)nc(C)c2c1	-7.5%	-8.1	?	.	.
COCCCNC(=O)c1sc2nc(C)c(C(=O)Nc3ccc(Cl)cc3)c(-c3ccc(Br)cc3)c2c1N	-16.1%	-76.5*	.	?	1.2%[46.1 µM]
CCOc1ccccc1NC(=O)COc1coc(CN2CCc3ccccc32)cc1=O	-2.4%	5.4	7.94µM*	?	-28.9%
O=C(Cn1cnc2c(nnn2Cc2ccccc2F)c1=O)N1CCN(c2ccccc2)CC1	.	?	-2.6%	14.4%	14.6%
COc1ccc2nc(N/C(N)=N/C(=S)Nc3ccccc3)nc(C)c2c1	-20.3%	-30.6	11.2µM*	?	-2.2%
C/C(CC1CC(C)OC1=O)=N\NC(N)=S (stereo not given)	7.3%	22.8	3.9%	.	.
Cc1nnc(-c2ccccc2)c(=O)n1/N=C/c1c(O)ccc2ccccc12	-5.1%	-98.7*	?	?	?
CC(C)CNC(=O)C1(C)CCCN1Cc1ccc(S(C)(=O)=O)cc1 (stereo not given)	-12.5%	-101.6*	.	.	.
Cc1noc(-c2ccccc2OCC(=O)Nc2ccccc2[N+](=O)[O-])n1	-26.1%	?	.	-2.2%[46.1 µM]	?
C[C@H]1C(C(=O)N2CCCC2)=Cc2[nH]c(=O)[nH]c2C=C1c1ccccc1	.	.	.	18.4%[14.2 µM]	.
O=C1N/C(=C\c2ccccc2)c2ccccc21	36.7%	119.7	7.08µM*	?	9.8%
CCOc1ccc(-n2ccnc2SCC(=O)Nc2nc3ccc(C)cc3s2)cc1	-20.0%	-18.3	.	.	-29.1%[46.1 µM]
CCOc1cccc2sc(N(CCCN(C)C)C(=O)c3ccc(C(=O)c4ccccc4)cc3)nc12	-10.9%	-77.3*	?	?	?
O=C(CSc1ncnc2c1nnn2Cc1ccccc1)NC1CCCC1	?	9.8	7.0%	-8.2%[46.1 µM]	-11.3%
Cc1ccc(-c2nc(C)c(CCNC(=O)C(=O)Nc3ccc(C)c(Cl)c3)s2)cc1	-18.5%	37.9	.	.	?
CCCCNCc1cc(Br)c(OCC(=O)N2CCOCC2)c(OC)c1	20.1%	35.2	27.3%	-17.0%	19.4%
O=C(NC(C(=O)N/N=C/c1c2ccccc2cc2ccccc12)c1n[nH]c(=O)c2ccccc12)c1ccccc1 (stereo not given)	-9.2%	48.9	2.51µM*	?	-19.0%
Cc1cc(NC(=O)c2ccc(Br)o2)cc(-c2nc3ccccc3o2)c1O	-23.4%	8.8	.	11.7%[46.1 µM]	0.8%[46.1 µM]
SMILES	FMDV antiviral	HCMV inh	HCV inhibitor	Marburg entry inh	Lassa entry inh
O=C(COc1ccccc1)Nc1nc(-c2ccncc2)cs1	28.2µM*	-13.2	-8.7%	?	-16.1%
Cc1nc(SCC(=O)Nc2ccc(F)cc2)c(C#N)c(C)c1CC(=O)c1ccc(Br)cc1	-16.3%	-14.0	12.8%	?	11.2µM*
CC(Sc1nnc2c(n1)[nH]c1ccccc12)C(=O)N(C)C1CCCCC1 (stereo not given)	?	-84.7*	6.31µM*	?	?
COc1ccc(C(=O)NC2CCCc3ccccc32)cc1 (stereo not given)	20.5%	-70.4*	-9.1%	?	-7.1%
Cc1cc(NC(=O)CCCSc2nc(-c3ccco3)cc(C(F)(F)F)n2)n(-c2ccccc2)n1	?	-6.0	11.2µM*	-48.6%	-16.5%
COc1cc(-c2n[nH]c3ccnc(-c4ccccc4)c23)cc(OC)c1OC	.	-8.3	.	.	.
COc1ccc(-c2noc(-c3ccc(NCCc4ccccc4)c([N+](=O)[O-])c3)n2)cc1	-5.7%	-0.5	.	12.7%[46.1 µM]	17.8%[46.1 µM]
O=C(C1COc2ccccc2O1)N1CCN(c2ccc(F)cc2)CC1 (stereo not given)	.	6.0	4.8%	12.6%	?
COc1ccc2nc(N/C(N)=N/C(=S)Nc3ccc(C)c(C)c3)nc(C)c2c1	.	.	3.98µM*	2.8%	2.5%
O=C(/C=C/Nc1ccc(F)cc1F)c1ccco1	-83.0%	119.5	?	?	?
Cc1ccc(-c2cc(C(F)F)n3ncc(C(=O)Nc4c(C)nn(Cc5c(Cl)cccc5Cl)c4C)c3n2)cc1	-18.7%	-76.6*	-15.3%	1.8%[46.1 µM]	?
COc1ccccc1CNC(=O)CCCCn1c(=O)c2ccccc2n(Cc2c(C)cc(C)cc2C)c1=O	-4.3%	3.7	.	11.0%[46.1 µM]	-7.3%[46.1 µM]
CCOc1ccc(CCN2C(=S)N([C@@H](CC(C)C)CN3CCCC3CN3C(=S)NC[C@@H]3Cc3ccc(O)cc3)C[C@@H]2Cc2ccccc2)cc1 (stereo not given in full)	-26.2%	-38.9	10µM*	.	.
COC(=O)CC=C1c2ccc(F)cc2[C@@H](OC)[C@@H]1C	.	.	.	-11.0%[14.2 µM]	?
Fc1ccccc1-c1nc(-c2ccccc2)oc1NCc1ccccc1	.	.	.	0.7%[14.2 µM]	.
Cc1c(-c2ccccc2)oc2c(C(=O)N3CCN(c4ccc([N+](=O)[O-])cc4)CC3)cccc2c1=O	-25.0%	-60.5*	-26.8%	-27.2%	-0.6%
Cc1cc(C)c(/C=N/n2c(C)cc(C)c(C#N)c2=O)c(C)c1	7.5%	-17.2	-19.0%	?	-10.7%
Cc1ccccc1C1=NOC2CN(C(=O)COc3ccccc3)CC12 (stereo not given)	.	-22.7	.	.	.
Oc1ccc(C[C@@H](CN2CCC[C@@H]2CN2C(=S)NC[C@@H]2Cc2ccccc2)N2C[C@H](Cc3ccccc3)N(CCc3ccccc3)C2=S)cc1	-0.5%	-22.5	.	.	.
COc1ccccc1CN1CCC2(CC1)c1ccccc1[C@@H](NC(=O)c1ccco1)[C@@H]2OC	-3.0%	.	.	.	.
CCCCCc1cc(O)c2c(C)cc(=O)oc2c1	0.0%	-105.4*	11.2µM*	-85.4%	?
CCSc1ccccc1C(=O)N1CCN(c2nc3ccccc3s2)CC1	?	-66.6*	.	.	-26.5%[46.1 µM]
O=C(NCCc1nc2ccccc2[nH]1)c1ccc(Cl)c([N+](=O)[O-])c1	-24.0%	21.6	8.7%	3.1%	1.1%
CN(C(=O)CN1CCN(c2cc(-c3ccc(-c4ccccc4)cc3)ncn2)CC1)c1ccccc1	22.4µM*	-66.8*	.	.	.
COC(=O)c1ccc(OC(=O)CS(=O)c2ccccc2[N+](=O)[O-])cc1 (stereo not given)	5.4%	10.3	12.2%	2.0%[46.1 µM]	7.6%
SMILES	FMDV antiviral	HCMV inh	HCV inhibitor	Marburg entry inh	Lassa entry inh
CC(C)(O)C#Cc1ccc(C(=O)N2CCN(c3ccc([N+](=O)[O-])cc3)CC2)cc1	?	-85.1*	?	?	?
Cc1nn(-c2ccccc2)c(C)c1/C=N/NC(=O)c1cc(C2CC2)[nH]n1	-2.5%	10.0	-10.1%	?	-20.1%
CC(C)C[C@@H](C(=O)NC1CCN(Cc2ccccc2)CC1)N1C(=O)N2CCc3c([nH]c4ccccc34)[C@@]2(C)C1=O	?	6.8	?	.	.
COc1cc(OC)c(NC(=O)C(c2ccccc2)N2Cc3ccccc3C2=O)cc1Cl (stereo not given)	13.3%	?	.	.	-20.1%[46.1 µM]
CC(C)CNc1nc(Br)cnc1N	.	38.9	.	.	.
Cc1ccccc1CNC(=O)c1sc2ncnc(N(C)C3CCCCC3)c2c1C	-22.6%	-23.8	.	.	?
